Records with an inconclusive call do not appear. A call without a number means that no potency is given here. Calls of active or inactive are those of the source. Unless noted, calls follow the shape of the full dose curve.
Assay: qHTS assay for small molecule agonists of the antioxidant response element (ARE) signaling pathway (AID 743202; active = well fitted activation curve with a large enough effect in the signal ratio in the repeat runs, not every such curve was filed as active; the % refers to the signal ratio)
Conditions: HepG2 ARE-bla reporter, beta-lactamase FRET, 16 h; series mostly up to 73.3 µM
Outline: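 Agonist mode reporter screen: HepG2 cells with ARE-controlled beta-lactamase are incubated with test compounds for 16 h at 37 C, and beta-lactamase activity is measured as fluorescence of cleaved B/G FRET substrate.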
Potency is read from the fitted curve at half-maximal effect.

| SMILES | Potency |
| --- | --- |
| CCn1cc[n+](C)c1 | inactive |
| CCCCc1c(C)nc(NCC)nc1OS(=O)(=O)N(C)C | 27.3 µM (active) |
| C=CC(=O)OCC(C)O (configuration not stated) | 8.91 µM (active) |
| Clc1ccc(C2(Cn3cncn3)CC(Br)CO2)c(Cl)c1 (configuration not stated) | inactive |
| CC1Sc2c(C(=O)O)c(=O)c3cc(F)c(N4CCNCC4)cc3n21 (configuration not stated) | inactive |
| C=CC(=O)OCCCCO | 3.86 µM (active) |
| CO/N=C(/C(=O)OC)c1ccccc1COc1ccccc1C | 19.3 µM (active) |
| O=C(CBr)Nc1ccc(Cl)cc1C(=O)c1ccccc1F | 23.7 µM (active) |
| COc1ccc(-c2ccccc2)cc1NNC(=O)OC(C)C | 16 µM (active) |
| O=C(O)C(F)(F)C(F)(F)C(F)(F)C(F)(F)C(F)(F)C(F)(F)C(F)(F)C(F)(F)C(F)(F)F | 24.3 µM (active) |
| Sc1ccccc1Cl | inactive |

Assay: qHTS assay for small molecule agonists of the antioxidant response element (ARE) signaling pathway - cell viability counter screen (AID 743203); also: nearly all actives have a fitted effect of over 55% in size
Conditions: ARE-bla HepG2 viability, CellTiter-Glo luminescence, 16 h; series mostly up to 73.3 µM
Outline: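 Compounds in DMSO were pinned onto ARE-bla HepG2 cells plated 5 hrs earlier at 2,000 cells/well. Sixteen hours later at 37C/5% CO2, CellTiter-Glo was added and luminescence measured after 30 min at room temperature.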

| SMILES | Potency |
| --- | --- |
| CCn1cc[n+](C)c1 | inactive |
| NCCCNCCCN | inactive |
| CN1C[C@H](CNC(=O)OCc2ccccc2)C[C@@H]2c3cccc4c3c(cn4C)C[C@H]21 | 33.5 µM (active) |
| COC1=CC(=O)O[C@@H](CCc2ccccc2)C1 | inactive |
| CCCCc1c(C)nc(NCC)nc1OS(=O)(=O)N(C)C | inactive |
| C=CC(=O)OCC(C)O (configuration not stated) | inactive |
| C=CC(=O)NCNC(=O)C=C | inactive |
| Clc1ccc(C2(Cn3cncn3)CC(Br)CO2)c(Cl)c1 (configuration not stated) | inactive |
| Clc1cc(C(Cl)(Cl)Cl)cnc1Cl | 61.1 µM (active) |
| CC1Sc2c(C(=O)O)c(=O)c3cc(F)c(N4CCNCC4)cc3n21 (configuration not stated) | inactive |
| CC(=O)c1cc2c(cc1C)C(C)(C)C(C)CC2(C)C (configuration not stated) | inactive |
| C=C(C#N)CCC#N | inactive |
| C=CC(=O)OCCCCO | inactive |
| CCO[C@H]1O[C@@H]2OC3(C)CC[C@H]4[C@H](C)CC[C@@H]([C@H]1C)[C@@]24OO3 | inactive |
| C[C@@H]1CC[C@H]2[C@@H](C)C(=O)O[C@@H]3O[C@@]4(C)CC[C@@H]1[C@]32OO4 | inactive |
| COP(=S)(OC)Oc1ccc([N+](=O)[O-])cc1Cl | inactive |

| SMILES | Potency |
| --- | --- |
| CO/N=C(/C(=O)OC)c1ccccc1COc1ccccc1C | inactive |
| Cl/C=C\C[N+]12CN3CN(CN(C3)C1)C2 | inactive |
| O=S(=O)(O)C(F)(F)C(F)(F)C(F)(F)C(F)(F)F | inactive |
| CC(C)O.CC(C)O.OCCN(CCO)CCO.OCCN(CCO)CCO.[Ti] | inactive |
| C[C@]12CC[C@H]3[C@@H](CCC4=CC(=O)CC[C@@H]43)[C@@H]1CC[C@@H]2OC(=O)CCC1CCCCC1 | inactive |
| CC1CC(CC2CCC(N)C(C)C2)CCC1N (configuration not stated) | inactive |
| CCCC(Cn1cncn1)c1ccc(Cl)cc1Cl (configuration not stated) | inactive |
| ClCc1cccc(Cl)c1 | inactive |
| O=C(CBr)Nc1ccc(Cl)cc1C(=O)c1ccccc1F | inactive |
| COc1ccc(-c2ccccc2)cc1NNC(=O)OC(C)C | inactive |
| O=C(O)C(F)(F)C(F)(F)C(F)(F)C(F)(F)C(F)(F)C(F)(F)C(F)(F)C(F)(F)C(F)(F)F | inactive |
| O=C(N[C@H](c1ccccc1)[C@@H]1CN2CCC1CC2)c1c(Cl)ccc(C(F)(F)F)c1Cl | 49.3 µM (active) |
| Sc1ccccc1Cl | inactive |
| CO[C@@H]1[C@H](OC(=O)NC(=O)CCl)CC[C@]2(CO2)[C@H]1[C@@]1(C)O[C@@H]1CC=C(C)C | inactive |
| CCC(C)(NC(=O)c1cc(Cl)c(C)c(Cl)c1)C(=O)CCl (configuration not stated) | 21.8 µM (active) |

Assay: qHTS assay for small molecule activators of the heat shock response signaling pathway - cell viability counter screen (AID 743209; active = well fitted cell-killing curve with a large enough effect in the repeat runs; also: nearly all actives have a fitted effect of over 50% in size)
Conditions: HSE-bla HeLa viability, CellTiter-Glo luminescence, 5 h; series mostly up to 62.6 µM
Outline: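 Counter screen for cytotoxicity in HeLa HSE-bla reporter cells. Treatment was 5 h at 37 C; viability was detected by luminescent ATP assay (CellTiter-Glo) in the same wells as the beta-lactamase read.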

| SMILES | Potency |
| --- | --- |
| CCn1cc[n+](C)c1 | inactive |
| CCOC(=O)[C@]1(c2ccccc2)Oc2ccccc2[C@@H]1N | inactive |
| CN1C[C@H](CNC(=O)OCc2ccccc2)C[C@@H]2c3cccc4c3c(cn4C)C[C@H]21 | inactive |
| COC1=CC(=O)O[C@@H](CCc2ccccc2)C1 | inactive |
| CCCCc1c(C)nc(NCC)nc1OS(=O)(=O)N(C)C | inactive |
| C=CC(=O)OCC(C)O (configuration not stated) | inactive |
| Clc1ccc(C2(Cn3cncn3)CC(Br)CO2)c(Cl)c1 (configuration not stated) | inactive |
| Clc1cc(C(Cl)(Cl)Cl)cnc1Cl | 49 µM (active) |
| CC1Sc2c(C(=O)O)c(=O)c3cc(F)c(N4CCNCC4)cc3n21 (configuration not stated) | inactive |
| C=C(C#N)CCC#N | inactive |
| N#Cc1cc(I)c(O)c(I)c1 | inactive |
| CCO[C@H]1O[C@@H]2OC3(C)CC[C@H]4[C@H](C)CC[C@@H]([C@H]1C)[C@@]24OO3 | inactive |
| C[C@@H]1CC[C@H]2[C@@H](C)C(=O)O[C@@H]3O[C@@]4(C)CC[C@@H]1[C@]32OO4 | inactive |
| COP(=S)(OC)Oc1ccc([N+](=O)[O-])cc1Cl | inactive |
| O=C(Nc1ccccc1)Nc1ccnc(Cl)c1 | inactive |
| CO/N=C(/C(=O)OC)c1ccccc1COc1ccccc1C | inactive |
| Cl/C=C\C[N+]12CN3CN(CN(C3)C1)C2 | inactive |
| CC(C)O.CC(C)O.OCCN(CCO)CCO.OCCN(CCO)CCO.[Ti] | inactive |
| C[C@]12CC[C@H]3[C@@H](CCC4=CC(=O)CC[C@@H]43)[C@@H]1CC[C@@H]2OC(=O)CCC1CCCCC1 | inactive |
| CC1CC(CC2CCC(N)C(C)C2)CCC1N (configuration not stated) | inactive |
| ClCc1cccc(Cl)c1 | inactive |
| O=C(CBr)Nc1ccc(Cl)cc1C(=O)c1ccccc1F | inactive |
| O=C(O)C(F)(F)C(F)(F)C(F)(F)C(F)(F)C(F)(F)C(F)(F)C(F)(F)C(F)(F)C(F)(F)F | inactive |
| Sc1ccccc1Cl | inactive |
| Cc1ccc(-c2c(Cl)nc(C#N)n2S(=O)(=O)N(C)C)cc1 | inactive |

— PubChem BioAssay (Tox21)
